Experimental data published in PubChem BioAssay (EPA / NIEHS).
Active and inactive are the calls of the source. The calls were made as follows: active = hit-call score of the fitted dose curve at least 0.9, where 1 is the maximum; inactive = score below 0.9.

What follows are compounds tested on MYC, MYC (gene 4609) (assay: LTEA_HepaRG_MYC: Life Technologies and Expression Analysis (LTEA) Assay for MYC using HepaRG (AID 2283518)). Conditions: mRNA level, 48 h; actives raise or lower the signal.
Description: LTEA_HepaRG is a cell based, multiplexed-readout assay that uses HepaRG, a human liver cell line, with measurements taken at 48 hours after chemical dosing on a 96-well plate.LTEA_HepaRG_MYC is one of 102 assay component(s) measured in the LTEA HepaRG cell culture assay. It is a marker of Cell proliferation, survival, death.Data from the assay component LTEA_HepaRG_MYC was analyzed into 1 endpoint. This assay endpoint, LTEA_HepaRG_MYC, was analyzed with bidirectional fitting relative to DMSO as the negative control and baseline of activity. Using a type of inducible reporter, measures of mRNA induction for gain or loss-of-signal activity can be used to understand regulation of transcription factor activity. To generalize the intended target to other relatable targets, this assay endpoint is annotated to the dna binding intended target family, where the subfamily is basic helix-loop-helix leucine zipper.
A total of 1060 chemcials from the ToxCast library were tested in eight-point concentration-response experiments. Cell culture and cytotoxicity assays were conducted at Thermo Fisher Scientific's Custom Services facility (Madison, WI). A single lot of human HepaRG cells (Thermo Fisher Scientific, Frederick, MD) was used for the cell culture experiments. 96-well format collagen type I coated plates of human HepaRG cells were prepared using established methods. Briefly, cryopreserved HepaRG cells were thawed, plated at a density of approximately 100,000 cells/well in HepaRG Thaw, Plate, and General Purpose media (HPRG770, Thermo Fisher Scientific), and incubated for 48 hours. 0.5% DMSO was selected as vehicle control to balance the requisite need of DMSO in HepaRG cultures to maintain differentiation (for example, baseline metabolism, proportions of hepatocytes vs. cholangiocytes), while enabling further hepatic receptor pathway activation (for example, PXR and CAR) in response to chemical exposure. 48 hours after plating, the culture medium was replaced with HepaRG Serum-Free Incudtion Media. Cells were exposed to each test chemical in duplicate and maintained in CO2 incubators for another 48 hours. Chemical plates were thawed to room temperature and 200x concentrations of treatment groups were prepared. 8-point conentration-reponse curves were made with the highest exposure at 100 uM, followed by half-log dilutions, all in 0.5% DMSO. Each test plate contained variouse controls, induction positive controls (1mM phenobarbital), cytotoxicity positive controls ([…] aflatoxin B1), vehicle controls (0.5% DMSO), and total lysis controls (0.5% DMSO). Cell morphology images were taken using an Essen IncuCyte FLR automated microscope, with six 96-well plates imaged in about 24 minutes. Images were captured and exported and JPEG files. Spent culture media was transfered to black-well plates for the LDH assay, and remaining media was sorted at -80 C for later use. Cells were treated with RLT buffer and frozen until shipped for gene expression analysis. Total RNA was isolated from the cell suspension in 75 uL of Buffer RLT (Qiagen, Germantown, MD 20874) by Quintiles/Expression Analysis (Durham, NC) using a custom isolation procedure. Total RNA from each plate well was transferred to a preamplification plate. Fluidigm's 96.96 Dynamic ArrayTM (Fluidigm, Amsterdam, the Netherlands) technology was used for gene expression analyses by quantitative reverse transcription polymerase chain reaction (qRT-PCR, performed by Quintiles/Expression Analysis, Durham, NC)89. Standard TaqManTM Assays (Applied Biosystems/ThermoFisher Scientific, Foster City, CA) were used to assess the expression of 93 genes selected based on their selectivity and sensitivity to important hepatic receptors known to be modulated by environmental chemicals; importance in human hepatocyte functionality; and hepatotoxicity. […]
With `C=C(C)[C@H]1Cc2c(ccc3c2O[C@@H]2COc4cc(OC)c(OC)cc4[C@@H]2C3=O)O1` the AC50 was 6.64 µM (active).
In the case of `COc1cccc(C(=O)NN(C(=O)c2cc(C)cc(C)c2)C(C)(C)C)c1C`, the outcome is reported as “inactive”.
In the case of `CCC(CC)Nc1c([N+](=O)[O-])cc(C)c(C)c1[N+](=O)[O-]`, the outcome is reported as “inactive”.
`COP(=O)(OC)OC(Br)C(Cl)(Cl)Br` (stereo not given) was tested, and the outcome was “inactive”.
For `CSC1=N[C@@](C)(c2ccccc2)C(=O)N1Nc1ccccc1`, the AC50 was 31.2 µM (active).
For `C#CCC1=C(C)C(OC(=O)C2C(C=C(C)C)C2(C)C)CC1=O` (stereo not given), the outcome was “inactive”.
With `CSc1nc(NC(C)C)nc(NC(C)C)n1` the outcome was “inactive”.
For `COP(=O)(OC)C(O)C(Cl)(Cl)Cl` (stereo not given), the outcome was “inactive”.
In the case of `CCCCN(CC)c1c([N+](=O)[O-])cc(C(F)(F)F)cc1[N+](=O)[O-]`, the outcome is reported as “inactive”.
For `COc1ccc(C(=CC(=O)N2CCOCC2)c2ccc(Cl)cc2)cc1OC`, the outcome was “inactive”.
In the case of `Cc1ccn2nc(S(=O)(=O)Nc3c(F)cccc3F)nc2n1`, the outcome is reported as “inactive”.
For `N#CSCSC#N`, the outcome was “inactive”.
With `CCCCSP(=O)(SCCCC)SCCCC` the outcome was “inactive”.
`C#CC(C)(C)NC(=O)c1cc(Cl)cc(Cl)c1` was tested, and the outcome was “inactive”.
For `CCOP(=S)(OCC)Oc1ccc2c(C)c(Cl)c(=O)oc2c1`, the AC50 was 50 µM (active).
With `COP(=O)(NC(C)=O)SC` (stereo not given) the outcome was “inactive”.
With `CCOP(=S)(OCC)Oc1cc(C)nc(C(C)C)n1` the outcome was “inactive”.
In the case of `CSc1nnc(C(C)(C)C)c(=O)n1N`, the outcome is reported as “inactive”.
For `CC1(C(=O)Nc2ccc(O)c(Cl)c2Cl)CCCCC1`, the outcome was “inactive”.
For `O=c1ccc(=O)[nH][nH]1`, the outcome was “inactive”.
`CNC(=O)Oc1cccc2c1OC(C)(C)O2` was tested, and the outcome was “inactive”.
With `CN(C)C(=O)Nc1cccc(C(F)(F)F)c1` the outcome was “inactive”.
For `CCC(=O)Nc1ccc(Cl)c(Cl)c1`, the AC50 was 50 µM (active).
`C[N+]1(C)CCCCC1` was tested, and the outcome was “inactive”.
In the case of `FC(F)C(F)(F)OCC(Cn1cncn1)c1ccc(Cl)cc1Cl` (stereo not given), the AC50 is reported as 37.3 µM (active).
`CC(Oc1cccc(Cl)c1)C(=O)O` (stereo not given) was tested, and the outcome was “inactive”.
For `CC(=NC#N)N(C)Cc1ccc(Cl)nc1`, the outcome was “inactive”.
In the case of `CC(C)[C@H](C(=O)O[C@H](C#N)c1cccc(Oc2ccccc2)c1)c1ccc(Cl)cc1`, the outcome is reported as “inactive”.
With `CCOP(=O)(SC(C)CC)N1CCSC1=O` (stereo not given) the outcome was “inactive”.
With `CC(C)N(C(=O)SCC(Cl)=C(Cl)Cl)C(C)C` the outcome was “inactive”.
`CNc1cnn(-c2cccc(C(F)(F)F)c2)c(=O)c1Cl` was tested, and the AC50 was 19.6 µM (active).
In the case of `CC(COc1ccc(Oc2ccccc2)cc1)Oc1ccccn1` (stereo not given), the outcome is reported as “inactive”.
`CCOP(=O)(OCC)Oc1cc(C)nc(C(C)C)n1` was tested, and the outcome was “inactive”.
For `CCC(=NOC/C=C/Cl)C1=C(O)CC(C2CCOCC2)CC1=O` (stereo not given), the outcome was “inactive”.
`O=C(O)c1cc(Oc2ccc(C(F)(F)F)cc2Cl)ccc1[N+](=O)[O-]` was tested, and the outcome was “inactive”.
In the case of `CCc1cccc(CC)c1N(COC)C(=O)CCl`, the outcome is reported as “inactive”.
`O=[N+]([O-])c1cc(C(F)(F)F)c(Cl)c([N+](=O)[O-])c1Nc1ncc(C(F)(F)F)cc1Cl` was tested, and the outcome was “inactive”.
In the case of `CCOC(=O)COc1cc(-c2nn(C)c(OC(F)F)c2Cl)c(F)cc1Cl`, the outcome is reported as “inactive”.
With `C[Si](Cn1cncn1)(c1ccc(F)cc1)c1ccc(F)cc1` the AC50 was 68.1 µM (active).
`CCCSP(=O)(OCC)SCCC` was tested, and the outcome was “inactive”.
